# According to PubChem BioAssay (EPA / NIEHS):
# Inconclusive results are not listed. Calls of active or inactive are those of the source. Rule for the calls: active = hit-call score of the fitted dose curve at least 0.9, where 1 is the maximum; inconclusive = response in the unintended direction; inactive = score below 0.9.
# Assays:
# [1] = molecular target: sheep Cyclooxygenase-2 (Cox2), PTGS2 (gene 443460) (UniProt P79208); assay: NVS_ENZ_oCOX2: NovaScreen (NVS) Enzymatic Assay for sheep Cyclooxygenase-2 (Cox2) (AID 2283231)
# Sequence of sheep Cyclooxygenase-2 (Cox2), PTGS2 (gene 443460) (P79208 whole entry, looked up): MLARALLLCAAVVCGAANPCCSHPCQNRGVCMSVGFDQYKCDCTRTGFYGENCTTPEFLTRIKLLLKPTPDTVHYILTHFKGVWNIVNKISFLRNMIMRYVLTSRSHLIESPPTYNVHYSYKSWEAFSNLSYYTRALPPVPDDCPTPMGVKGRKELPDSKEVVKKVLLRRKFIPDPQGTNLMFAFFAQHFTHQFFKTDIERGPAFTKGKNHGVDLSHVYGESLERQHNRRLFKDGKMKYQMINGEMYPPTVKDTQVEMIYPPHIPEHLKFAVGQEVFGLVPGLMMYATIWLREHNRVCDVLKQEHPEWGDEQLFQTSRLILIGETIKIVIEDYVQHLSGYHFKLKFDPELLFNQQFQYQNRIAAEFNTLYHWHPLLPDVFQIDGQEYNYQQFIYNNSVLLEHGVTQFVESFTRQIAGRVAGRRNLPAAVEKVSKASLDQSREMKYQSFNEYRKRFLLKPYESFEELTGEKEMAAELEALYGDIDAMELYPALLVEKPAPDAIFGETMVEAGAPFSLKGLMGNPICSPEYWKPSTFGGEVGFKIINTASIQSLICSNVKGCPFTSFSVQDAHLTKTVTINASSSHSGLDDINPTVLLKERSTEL
# Procedure, shortened: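 Enzyme from ovine placenta, cell-free; colorimetric absorbance read 0.66 hour after dosing, loss of signal vs DMSO. Screened in duplicate at 25 uM, then concentration-response up to 50 uM.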
# [2] = molecular target: rat Catechol-O-Methyl Transferase (COMT), Comt (gene 24267) (UniProt P22734); assay: NVS_ENZ_rCOMT: NovaScreen (NVS) Enzymatic Assay for rat Catechol-O-Methyl Transferase (COMT) (AID 2283235)
# Sequence of rat Catechol-O-Methyl Transferase (COMT), Comt (gene 24267) (P22734 whole entry, looked up): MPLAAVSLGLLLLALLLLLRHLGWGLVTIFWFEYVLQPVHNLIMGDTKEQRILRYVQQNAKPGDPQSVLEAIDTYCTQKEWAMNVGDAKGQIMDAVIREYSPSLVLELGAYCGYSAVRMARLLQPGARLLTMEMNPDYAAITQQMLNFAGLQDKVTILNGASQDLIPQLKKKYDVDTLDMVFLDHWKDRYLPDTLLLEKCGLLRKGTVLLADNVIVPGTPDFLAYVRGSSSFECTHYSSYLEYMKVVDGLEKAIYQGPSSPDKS
# Procedure, shortened: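 Rat dorsal striatum extract served as COMT source; product quantified by HPLC/spectrophotometry, read at 0 h after dosing. Primary single-concentration screen at 25 uM, followed by concentration series to a 50 uM maximum.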
# [3] = molecular target: sheep Cyclooxygenase-1 (Cox1), PTGS1 (gene 443551) (UniProt P05979); assay: NVS_ENZ_oCOX1: NovaScreen (NVS) Enzymatic Assay for sheep Cyclooxygenase-1 (Cox1) (AID 2283239);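 note: actives reduce cyclooxygenase activity so potencies are for inhibitors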
# Sequence of sheep Cyclooxygenase-1 (Cox1), PTGS1 (gene 443551) (P05979 whole entry, looked up): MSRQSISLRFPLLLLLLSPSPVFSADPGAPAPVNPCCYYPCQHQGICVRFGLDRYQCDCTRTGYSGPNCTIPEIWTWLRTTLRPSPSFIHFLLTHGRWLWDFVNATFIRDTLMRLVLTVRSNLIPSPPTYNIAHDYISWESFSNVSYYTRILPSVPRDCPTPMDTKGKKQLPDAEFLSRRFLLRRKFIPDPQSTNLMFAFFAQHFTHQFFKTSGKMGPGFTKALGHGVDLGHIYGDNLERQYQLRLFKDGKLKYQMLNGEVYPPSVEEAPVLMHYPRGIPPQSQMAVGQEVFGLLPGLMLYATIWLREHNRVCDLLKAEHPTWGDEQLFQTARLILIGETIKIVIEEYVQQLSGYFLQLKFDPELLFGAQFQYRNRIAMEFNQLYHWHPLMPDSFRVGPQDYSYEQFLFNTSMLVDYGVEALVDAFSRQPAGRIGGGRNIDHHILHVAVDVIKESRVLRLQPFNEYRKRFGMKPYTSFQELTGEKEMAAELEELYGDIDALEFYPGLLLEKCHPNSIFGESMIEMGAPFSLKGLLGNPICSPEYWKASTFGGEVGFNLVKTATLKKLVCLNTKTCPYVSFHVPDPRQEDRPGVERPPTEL
# Procedure, shortened: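 Tested in duplicate at 25 uM, then in concentration series if active, against seminal vesicle extract from sheep. Enzyme activity was measured colorimetrically at 0.66 hour and normalised to DMSO.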
# [4] = molecular target: rat Constitutive Nitric Oxide Synthase (CNOS), Nos1 (gene 24598) (UniProt P29476); assay: NVS_ENZ_rCNOS: NovaScreen (NVS) Enzymatic Assay for rat Constitutive Nitric Oxide Synthase (CNOS) (AID 2283236)
# Sequence of rat Constitutive Nitric Oxide Synthase (CNOS), Nos1 (gene 24598) (P29476 whole entry, looked up): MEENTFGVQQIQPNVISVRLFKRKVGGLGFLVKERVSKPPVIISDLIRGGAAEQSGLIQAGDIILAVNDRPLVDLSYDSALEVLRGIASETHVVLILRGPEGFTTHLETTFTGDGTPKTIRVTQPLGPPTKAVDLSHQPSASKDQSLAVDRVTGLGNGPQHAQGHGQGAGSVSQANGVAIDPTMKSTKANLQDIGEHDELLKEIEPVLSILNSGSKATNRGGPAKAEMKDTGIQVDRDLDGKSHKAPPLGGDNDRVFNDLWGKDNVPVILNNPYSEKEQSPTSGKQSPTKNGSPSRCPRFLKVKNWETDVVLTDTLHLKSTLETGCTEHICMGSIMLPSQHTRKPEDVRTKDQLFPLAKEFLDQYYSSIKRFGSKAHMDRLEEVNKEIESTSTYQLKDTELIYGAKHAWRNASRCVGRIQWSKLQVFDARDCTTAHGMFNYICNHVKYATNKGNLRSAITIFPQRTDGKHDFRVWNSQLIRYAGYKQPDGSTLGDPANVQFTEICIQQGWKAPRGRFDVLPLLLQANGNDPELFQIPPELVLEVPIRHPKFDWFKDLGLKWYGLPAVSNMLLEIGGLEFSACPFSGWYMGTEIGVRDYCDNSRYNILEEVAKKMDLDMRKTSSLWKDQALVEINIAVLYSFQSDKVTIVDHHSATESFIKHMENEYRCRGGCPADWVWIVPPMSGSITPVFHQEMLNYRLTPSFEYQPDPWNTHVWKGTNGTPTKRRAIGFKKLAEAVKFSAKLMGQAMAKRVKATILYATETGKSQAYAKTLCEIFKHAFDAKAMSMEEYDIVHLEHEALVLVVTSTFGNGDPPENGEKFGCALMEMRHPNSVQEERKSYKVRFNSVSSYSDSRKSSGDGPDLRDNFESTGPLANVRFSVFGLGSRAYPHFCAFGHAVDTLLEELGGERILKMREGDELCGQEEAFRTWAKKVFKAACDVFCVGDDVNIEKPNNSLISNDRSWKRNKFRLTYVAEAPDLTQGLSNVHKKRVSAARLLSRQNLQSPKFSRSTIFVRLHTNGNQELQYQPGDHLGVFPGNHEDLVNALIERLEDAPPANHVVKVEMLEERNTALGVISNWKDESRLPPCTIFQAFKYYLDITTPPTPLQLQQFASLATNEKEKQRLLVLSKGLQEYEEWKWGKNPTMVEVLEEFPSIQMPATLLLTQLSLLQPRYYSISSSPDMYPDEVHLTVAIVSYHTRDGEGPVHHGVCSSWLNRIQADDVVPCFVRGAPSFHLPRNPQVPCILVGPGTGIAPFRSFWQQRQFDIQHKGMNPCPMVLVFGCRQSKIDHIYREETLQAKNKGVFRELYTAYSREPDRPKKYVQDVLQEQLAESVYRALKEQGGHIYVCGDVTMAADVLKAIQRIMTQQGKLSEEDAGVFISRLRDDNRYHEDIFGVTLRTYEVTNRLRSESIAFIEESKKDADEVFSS
# Procedure, shortened: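 Single 25 uM duplicate screen, then concentration series to 50 uM for chemicals meeting threshold. Rat brain membrane-derived CNOS activity detected radiometrically by filtration and scintillation counting, 1 h after compound addition; DMSO as baseline.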
# [5] = molecular target: bovine Dopamine Receptor (DR), Non-selective Binding, DRD1 (gene 281125) (UniProt Q95136); assay: NVS_GPCR_bDR_NonSelective: NovaScreen (NVS) G Protein-Coupled Receptor Assay for bovine Dopamine Receptor (DR), Non-selective Binding (AID 2283241)
# Procedure, shortened: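 Filter-based radioligand binding with bovine striatal membrane, incubated 1 h; DMSO as negative baseline. Initial duplicate single-point test at 25 uM preceded concentration series for actives.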
# [6] = molecular target: Adenosine receptor A1 (Bos taurus) (UniProt P28190); assay: NVS_GPCR_bAdoR_NonSelective: NovaScreen (NVS) G Protein-Coupled Receptor Assay for bovine Adenosine Receptor (AdoR), Non-selective Binding (AID 2283244)
# Sequence of Adenosine receptor A1 (Bos taurus) (P28190 whole entry, looked up): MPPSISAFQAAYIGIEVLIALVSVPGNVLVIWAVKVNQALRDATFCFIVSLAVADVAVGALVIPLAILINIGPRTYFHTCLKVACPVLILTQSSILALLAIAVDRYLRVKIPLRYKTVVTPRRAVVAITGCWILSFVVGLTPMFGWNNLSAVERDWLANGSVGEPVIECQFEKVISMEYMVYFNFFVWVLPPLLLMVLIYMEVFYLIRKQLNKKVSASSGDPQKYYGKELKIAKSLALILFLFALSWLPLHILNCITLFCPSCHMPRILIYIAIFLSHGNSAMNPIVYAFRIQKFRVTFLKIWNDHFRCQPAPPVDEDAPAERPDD
# Procedure, shortened: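 Cell-free binding with membranes from bovine striatum: radioligand displaced by test chemical, read after 1 h by filtration and scintillation. Single-point 25 uM duplicate primary, 50 uM top concentration in follow-up curves, DMSO baseline.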
# [7] = NVS_GPCR_bNPY_NonSelective: NovaScreen (NVS) G Protein-Coupled Receptor Assay for bovine Neuropeptide Y (NPY) Receptor, Non-selective Binding (AID 2283245)
# Procedure, shortened: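 Displacement of radioligand from bovine hippocampal membrane receptors, read by filtration and scintillation counting after 1 hour. Concentration-response to a top of 50 uM followed a 25 uM duplicate primary screen. Loss of signal versus DMSO.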
# [8] = molecular target: rabbit Imidazoline 2 Central (I2C), CKB (gene 100009085) (UniProt P00567); assay: NVS_ENZ_rabI2C: NovaScreen (NVS) Enzymatic Assay for rabbit Imidazoline 2 Central (I2C) (AID 2283228)
# Sequence of rabbit Imidazoline 2 Central (I2C), CKB (gene 100009085) (P00567 whole entry, looked up): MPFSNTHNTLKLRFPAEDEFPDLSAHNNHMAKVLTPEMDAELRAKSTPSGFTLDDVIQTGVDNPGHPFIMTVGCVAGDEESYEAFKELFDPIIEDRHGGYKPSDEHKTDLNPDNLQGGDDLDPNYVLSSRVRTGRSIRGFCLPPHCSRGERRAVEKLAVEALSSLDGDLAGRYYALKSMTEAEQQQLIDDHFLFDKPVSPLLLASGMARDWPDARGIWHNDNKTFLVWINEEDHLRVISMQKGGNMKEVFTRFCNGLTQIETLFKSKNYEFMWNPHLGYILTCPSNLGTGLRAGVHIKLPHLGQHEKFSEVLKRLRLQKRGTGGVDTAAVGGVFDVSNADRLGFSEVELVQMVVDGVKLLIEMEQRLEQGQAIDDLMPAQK
# Procedure, shortened: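 Rabbit brain membranes, cell-free; readout by filter-based scintillation counting 1.5 hours after dosing, loss of signal vs DMSO. Initial duplicate test at 25 uM, then concentration-response with 50 uM top concentration.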
# [9] = molecular target: human Vascular Endothelial Growth Factor Receptor 2 (VEGFR2), KDR (gene 3791) (UniProt P35968); assay: NVS_ENZ_hVEGFR2: NovaScreen (NVS) Enzymatic Assay for human Vascular Endothelial Growth Factor Receptor 2 (VEGFR2) (AID 2283230)
# Sequence of human Vascular Endothelial Growth Factor Receptor 2 (VEGFR2), KDR (gene 3791) (P35968 whole entry, looked up): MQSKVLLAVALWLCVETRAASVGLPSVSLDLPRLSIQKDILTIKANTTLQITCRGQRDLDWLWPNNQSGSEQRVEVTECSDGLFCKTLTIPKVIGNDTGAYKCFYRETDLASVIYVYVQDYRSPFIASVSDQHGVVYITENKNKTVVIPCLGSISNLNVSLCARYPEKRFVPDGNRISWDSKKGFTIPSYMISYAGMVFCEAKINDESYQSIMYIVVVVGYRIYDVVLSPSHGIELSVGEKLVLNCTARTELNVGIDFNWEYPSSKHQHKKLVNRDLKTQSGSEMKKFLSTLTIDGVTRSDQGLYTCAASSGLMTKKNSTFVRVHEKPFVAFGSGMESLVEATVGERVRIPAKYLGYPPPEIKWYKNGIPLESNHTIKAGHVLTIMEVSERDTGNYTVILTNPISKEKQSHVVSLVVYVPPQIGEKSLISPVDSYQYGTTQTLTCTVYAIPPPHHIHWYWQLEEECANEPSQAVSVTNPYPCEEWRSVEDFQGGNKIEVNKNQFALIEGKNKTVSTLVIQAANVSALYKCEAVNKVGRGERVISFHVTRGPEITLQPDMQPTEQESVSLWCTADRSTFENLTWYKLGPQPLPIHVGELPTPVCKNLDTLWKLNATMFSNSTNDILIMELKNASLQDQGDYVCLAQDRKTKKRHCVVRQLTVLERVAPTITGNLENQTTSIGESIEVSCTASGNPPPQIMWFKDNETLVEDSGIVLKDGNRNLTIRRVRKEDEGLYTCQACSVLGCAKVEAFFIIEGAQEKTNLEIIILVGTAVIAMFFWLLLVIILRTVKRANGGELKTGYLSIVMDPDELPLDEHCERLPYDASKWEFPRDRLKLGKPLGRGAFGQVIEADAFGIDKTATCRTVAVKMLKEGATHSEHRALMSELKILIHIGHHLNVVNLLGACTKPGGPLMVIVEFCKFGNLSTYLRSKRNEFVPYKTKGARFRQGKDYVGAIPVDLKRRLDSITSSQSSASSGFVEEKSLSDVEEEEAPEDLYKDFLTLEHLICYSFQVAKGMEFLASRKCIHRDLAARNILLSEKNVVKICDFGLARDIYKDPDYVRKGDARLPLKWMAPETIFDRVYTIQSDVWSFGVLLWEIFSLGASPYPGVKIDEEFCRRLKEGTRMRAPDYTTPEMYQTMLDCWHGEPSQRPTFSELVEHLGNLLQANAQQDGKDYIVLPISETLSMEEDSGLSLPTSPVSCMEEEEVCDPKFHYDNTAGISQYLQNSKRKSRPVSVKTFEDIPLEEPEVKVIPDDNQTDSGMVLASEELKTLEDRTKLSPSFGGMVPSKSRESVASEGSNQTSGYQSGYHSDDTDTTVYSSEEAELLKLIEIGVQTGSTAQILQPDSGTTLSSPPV
# Procedure, shortened: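 Cell-free recombinant VEGFR2 kinase, fluorescent substrate with electrophoretic mobility-shift separation; read 1 h after dosing. Screened at 25 uM in duplicate, hits to concentration-response up to 50 uM; loss-of-signal versus DMSO.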
# [10] = test system: bovine Angiotensin II Receptor Type 2 (AT2), gene 407157; assay: NVS_GPCR_bAT2: NovaScreen (NVS) G Protein-Coupled Receptor Assay for bovine Angiotensin II Receptor Type 2 (AT2) (AID 2283240)
# Procedure, shortened: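 Radioligand displacement on bovine cerebellar membranes, 1 hour incubation, filter-based scintillation counting; loss of signal vs DMSO. Duplicate single-point screen at 25 uM, then concentration-response to 50 uM maximum.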
structure (smiles),measurement,setting,value
CCCCCCCCOC(=O)c1cc(O)c(O)c(O)c1,AC50,[1],18.3 µM (active)
same,AC50,[2],2.54 µM (active)
same,outcome,[3],inactive
CCN(CC)C(=O)c1cc(S(=O)(=O)Cc2ccccc2)c(N2CCC(c3ccccc3)CC2)cc1N(CC)CCN(C)C,outcome,[4],inactive
same,AC50,[5],6.88 µM (active)
same,outcome,[6],inactive
same,outcome,[7],inactive
CCCCCCCCCCCC[N+](C)(C)C,AC50,[8],2.13 µM (active)
same,outcome,[7],inactive
CC/C(=C(/CC)c1ccc(O)cc1)c1ccc(O)cc1,outcome,[3],inactive
CN(C)C(=O)C1(N2CCCCC2)CCN(CC[C@@]2(c3ccc(Cl)c(Cl)c3)CN(C(=O)c3ccccc3)CCO2)CC1,outcome,[9],inactive
same,AC50,[5],4.5 µM (active)
same,AC50,[7],15.1 µM (active)
COc1ccc2cc(S(=O)(=O)N[C@H](CC(=O)N[C@H](Cc3ccc(CN4[C@H](C)CCC[C@@H]4C)cc3)C(=O)N(C)C(C)C)c3ccc4c(c3)OCO4)ccc2c1,AC50,[10],37.5 µM (active)
same,AC50,[7],10.7 µM (active)
CCCCCCCCCCCCO,outcome,[9],inactive
c1ccc2ccccc2c1,outcome,[9],inactive
CCCOC(=O)c1cc(O)c(O)c(O)c1,AC50,[1],14.8 µM (active)
same,AC50,[2],0.454 µM (active)
same,AC50,[3],12 µM (active)
Clc1cc(Cl)c2c(c1)N=C1CCCCCN1C2,AC50,[8],6.89 µM (active)
CCCCCc1ccc(N)cc1,AC50,[3],7.04 µM (active)
O=C(Nc1ccc(Cl)cc1)Nc1ccc(Cl)c(Cl)c1,outcome,[9],inactive
O=C(O)Cn1c(=O)n(Cc2ccc(Br)cc2F)c(=O)c2ccc(Cl)cc21,outcome,[10],inactive
CCCCCCCCCCCO,outcome,[9],inactive
same,outcome,[7],inactive
CC1=CC(=O)/C(=C(/C)O)C(=O)O1,outcome,[1],inactive
CCCC(=O)OCCC(C)C,outcome,[8],inactive
CCCCOC(=O)c1ccc(O)cc1,outcome,[9],inactive
same,AC50,[1],7.62 µM (active)
same,outcome,[4],inactive
Cc1c2ccccc2c(C)c2c1ccc1ccccc12,outcome,[9],inactive
same,AC50,[3],43.3 µM (active)
CN(C[C@@H](CC[N+]12CCC(C3CCCCC3)(CC1)CC2)c1ccc(Cl)c(Cl)c1)C(=O)c1cc(C(F)(F)F)cc(C(F)(F)F)c1,AC50,[10],36.7 µM (active)
CC1(C)NC(=O)N(c2ccc([N+](=O)[O-])c(C(F)(F)F)c2)C1=O,AC50,[6],9.79 µM (active)
c1ccc(C[n+]2cccc3ccccc32)cc1,AC50,[8],11.9 µM (active)
CN(C)c1ccc(C(=C2C=CC(=[N+](C)C)C=C2)c2ccc(N(C)C)cc2)cc1,outcome,[8],inactive
same,AC50,[9],0.572 µM (active)
same,AC50,[6],13.6 µM (active)
same,AC50,[7],11.2 µM (active)
NCc1cccc(C2CCN(C(=O)c3ccc(C#Cc4ccccc4F)o3)CC2)c1,AC50,[8],7.1 µM (active)
same,AC50,[7],25 µM (active)
CC(C)(C)c1cc(/C=C2\SC(N)=NC2=O)cc(C(C)(C)C)c1O,outcome,[9],inactive
same,outcome,[3],inactive
same,outcome,[6],inactive
O=c1c(-c2ccc(O)cc2)coc2cc(O)cc(O)c12,outcome,[3],inactive
same,AC50,[6],18.9 µM (active)
Cc1oc2c(NC(=O)c3c(Cl)cccc3Cl)cccc2c1C(C)(C)O,outcome,[8],inactive
